Hits are enriched below; roughly 19% of the tested compounds scored in any of these assays.
S-ASM inh: Inhibitors of Secretory Acid Sphingomyelinase (S-ASM): qHTS | Potency, µM (titrated, usually from 57.5 µM), usual class: inhibitors | AID 504937, 2011 | Sphingomyelin phosphodiesterase (Homo sapiens), P17405 | placental ASM, HMU-PC fluorogenic substrate, 60 min | hit rate 0.006% among 340,000
Target sequence (P17405 47-631 limits assumed): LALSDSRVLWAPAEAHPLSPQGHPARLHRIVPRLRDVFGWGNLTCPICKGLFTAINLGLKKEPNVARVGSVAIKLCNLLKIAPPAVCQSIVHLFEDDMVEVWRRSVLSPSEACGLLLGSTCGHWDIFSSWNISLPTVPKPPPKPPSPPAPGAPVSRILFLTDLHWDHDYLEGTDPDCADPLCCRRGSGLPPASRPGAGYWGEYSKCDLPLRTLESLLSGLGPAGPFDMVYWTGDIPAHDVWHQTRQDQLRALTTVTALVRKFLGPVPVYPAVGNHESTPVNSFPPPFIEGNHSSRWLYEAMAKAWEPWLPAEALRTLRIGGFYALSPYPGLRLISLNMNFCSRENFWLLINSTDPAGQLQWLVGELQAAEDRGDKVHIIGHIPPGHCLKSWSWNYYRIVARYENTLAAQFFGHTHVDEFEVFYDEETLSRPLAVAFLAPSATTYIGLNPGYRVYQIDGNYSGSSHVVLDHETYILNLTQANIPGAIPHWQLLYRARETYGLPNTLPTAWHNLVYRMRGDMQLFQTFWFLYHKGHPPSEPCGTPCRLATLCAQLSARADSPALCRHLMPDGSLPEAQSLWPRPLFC
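Steps: dispense placental human ASM, pin compound, wait 10 min at room temperature, add HMU-PC0 substrate at 9 uM final, incubate 60 min at 37 °C, add stop solution raising pH to 10, read fluorescence.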
TGFb SMAD3 inh: qHTS for Inhibitors of TGF-b | HepG2 CAGA-GFP TGF-b/SMAD3 reporter, GFP fluorescence, 18 h; TGF-beta stimulated, 500 pg/mL final | hit rate 1.2% among 410,000 | Potency, µM (titrated, usually from 46.1 µM), hits mostly inhibitors; further: nearly all actives have a fitted effect of over 65% in size
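First, reporter cells (HEPG2 CAGA-GFP) rested 2 h at 37 degrees C. Next, compounds were pinned in and TGF-beta added to 500 pg/mL final. After 18 h, GFP was imaged per cell and summed per well.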
HepG2 viability: qHTS for Inhibitors of TGF-b: Cytotox Counterscreen | hit rate 0.76% among 410,000 | HepG2 CAGA-GFP viability, ATP luminescence, 18 h | AID 588856, 2011 | Potency, µM (highest dose often 46.1 µM), hits mostly cytotoxic
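HepG2 CAGA-GFP cells (1000/well, DMEM with 1% FBS) received compound, then TGF-beta at 500 pg/mL final, and were incubated 18 hours at 37 degrees C. Viability was read by CellTiter-Glo luminescence. Media-only wells were set as complete cell-killing and DMSO as no toxicity.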
DT40 TDP1 no CPT: qHTS for Inhibitors of human tyrosyl-DNA phosphodiesterase 1 (TDP1): qHTS in cells in absence of CPT. hit rate 15% among 420,000. AID 686978, 2013. Potency, µM (series often up to 46.2 µM), usual class: inhibitors. DT40 Tdp1-/- hTDP1 cells, no CPT, ATP luminescence, 48 h; further: nearly all actives have a fitted effect of over 55% in size
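Cells were dispensed at 400 per well, compounds added by pin tool, plates incubated ≥48 hr at 37 °C, then CellTiter-Glo added for 30 min at room temperature before luminescence reading. Line: DT40 Tdp1-/- complemented with hTDP1; camptothecin omitted.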
IL1B secr inh: qHTS for Inhibitors of Inflammasome Signaling: IL-1-beta AlphaLISA Primary Screen. THP-1 LPS/ATP IL-1B secretion, AlphaLISA, 16 h; stronger effect = lower value. activity change, % at 57.5 µM. hit rate 4.7% among 360,000. AID 743279, 2014; in the data active means activity change below about -50%; inconclusive means mostly about -30% to -49%
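THP-1 cells pretreated 1 hr with compounds (up to 57.5 uM final), then stimulated with LPS (250 ng/mL final) plus ATP (1.25 mM final); secreted IL-1B measured by AlphaLISA after 16 hr, decreased signal indicating inhibition.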
TDP1 cell CPT: qHTS for Inhibitors of human tyrosyl-DNA phosphodiesterase 1 (TDP1): qHTS in cells in presence of CPT; Potency, µM (series often up to 46.2 µM), hits mostly inhibitors; hit rate 12% among 420,000; chicken DT40 Tdp1-/-;hTDP1 cells + 20 nM CPT, ATP luminescence, 48 h; further: nearly all actives have a fitted effect of over 55% in size
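Chicken DT40 Tdp1-/- cells complemented with human TDP1, 400 cells/well, exposed to compounds plus 20 nM camptothecin for at least 48 h at 37 C; viability read as ATP content by CellTiter-Glo luminescence.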
Hits are given with their value; 0 = inactive; ? = inconclusive; - = not tested or not shown; [ ] = another dose, or the depositor's remark. Unless noted, the call rests on the fitted dose curve; in most records, active means well fitted curve in the direction sought with a large enough effect; inconclusive means small, poorly fitted or top-dose-only effect, or another doubt; inactive means no such curve, though single readings can be large; an effect the other way counts as inactive or inconclusive.

SMILES	S-ASM inh	TGFb SMAD3 inh	HepG2 viability	DT40 TDP1 no CPT	IL1B secr inh	TDP1 cell CPT
CCn1c(SCC(=O)c2ccccc2)nc2c(c1=O)SC(C)C2 (stereo unspecified)	0	?	0	?	0	?
Cc1cc(C(=O)N2CCN(c3ccccc3Cl)CC2)c(C)o1	0	0	0	11.6µM	?	20.6µM
Cc1ccc2ncc(C(=O)c3ccc(C)c(C)c3)c(S(=O)(=O)c3ccc(F)cc3)c2c1	-	0	0	9.2µM	-	8.2µM
Cc1noc(C)c1CSCC(=O)OCc1nnc(-c2ccc([N+](=O)[O-])cc2)o1	0	0	0	0	0	0
COCCC(=O)N1CCC(Oc2ccc(C(=O)NCCCC3CCCC3)cc2)CC1	0	0	0	21µM	0	21µM
CNC(=O)C(C)N1c2cccc3cccc(c23)S1(=O)=O (stereo unspecified)	0	0	0	0	0	0
O=C1[C@H]2[C@@H](c3ccc(Cl)cc3)N3C(=O)N(c4cccc(Cl)c4)C(=O)[C@@]3(Cc3ccccc3)[C@H]2C(=O)N1C1CCCCC1	0	?	0	12µM	0	10µM
Cc1ccc(S(=O)(=O)Oc2ccc(/C=N/NC(=O)c3nn(C)cc3[N+](=O)[O-])cc2)cc1	0	?	0	?	0	0
CCOC(=O)[C@]12CCC=C1N(Cc1cccc3ccccc13)C(=O)[C@H](CC(=O)NCc1cccc3ccccc13)C2	-	-	-	?	0	?
COc1ccc(CCNc2nc(-c3sc(N)nc3C)cs2)cc1OC	0	0	0	16.4µM	0	?
CN(CCO)C(=O)c1cn(C2CCCN(Cc3ccc4ccccc4c3)C2)nn1 (stereo unspecified)	-	-	-	0	-	0
CC(C)COc1ccc(C(=O)NCC2(N3CCN(C)CC3)CCCCC2)cc1	-	?	0	18µM	-	?
COc1cccc(NC(=O)CN(C)C(=O)Cn2c(=O)oc3ccccc32)c1	0	0	0	0	0	0
CCc1nnc2c(Nc3ccc(Br)c(C)c3)nc3ccccc3n12	-	0	0	0	-	0
CCC(=O)N1CCc2cc(Br)cc(S(=O)(=O)Nc3ccccc3C(=O)OC)c21	-	0	0	?	-	0
CC(C)COc1ccc(C(=O)N/C(=C/c2cccc([N+](=O)[O-])c2)C(=O)O)cc1	0	0	0	0	0	0
CN1C/C(=C/c2ccccc2[N+](=O)[O-])C(=O)/C(=C\c2ccccc2[N+](=O)[O-])C1	0	3.16µM	0	0.92µM	-97.9	0.517µM
CCNC(=O)COC(=O)c1[nH]c(C)c(C(=O)OC)c1C	0	0	0	0	0	0
OCC1OC(n2cnc3c(/C=C(\O)c4ccccc4)ncnc32)C(O)C1O (stereo unspecified)	0	?	0	1.46µM	0	1.3µM
COc1ccccc1NC(=O)CN1CCN(CC(=O)Nc2ccc(OCc3ccccc3)cc2)CC1	0	?	0	16µM	?	?
CCc1ccc(/C=C\C(=O)N2CCc3ccccc3C2)cc1	0	0	0	0	?	0
Cn1cc(CNC(=O)c2cc(COc3ccc4c(c3)CCCC4)on2)cn1	0	0	0	15µM	0	?
O=C(COc1ccccc1)N=C1SC2CS(=O)(=O)CC2N1c1ccccc1F (stereo unspecified)	0	0	0	0	0	0
COc1ccc(C2=NOC(Cn3nc(-c4ccccc4)cc3C(=O)NCc3cccc(C(F)(F)F)c3)C2)cc1 (stereo unspecified)	0	0	0	0	0	?
COCCNC(=O)CSc1cc(=O)n(C)c2cc(Cl)ccc12	0	0	0	0	0	0
SMILES	S-ASM inh	TGFb SMAD3 inh	HepG2 viability	DT40 TDP1 no CPT	IL1B secr inh	TDP1 cell CPT
COc1ccccc1N(CC(=O)NC1CCCCC1)C(=O)CNC(=O)c1cccs1	0	0	0	0	0	0
Cc1cccc(N2CCN(C(=O)COc3cc4oc(=O)cc(C)c4cc3Cl)CC2)c1C	0	0	0	0	0	0
O=c1c(-c2ccc(Oc3ccccc3)cc2)[n+]([O-])c2ccccc2n1OCc1ccccn1	0	0	0	?	0	0
Nc1ccc2c(c1)C(=NO)c1ccccc1-2	0	0	0	8.2µM	0	18.4µM
Cc1cccc(C)c1NC(=O)C(c1ccccc1OC(F)(F)F)N1CCN(C/C=C/c2ccccc2)CC1 (stereo unspecified)	-	?	0	14.6µM	?	16.4µM
CCN1CCCC1CNC(=O)c1cnn(-c2nccc(-c3cccs3)n2)c1C1CC1 (stereo unspecified)	-	-	-	0	-	0[9.04 µM]
O=C(Nc1ccccc1F)Nc1ccccc1N1CCCCC1	0	?	0	0	0	0
O=[N+]([O-])c1ccc(N/N=C/c2cccc(O)c2O)c(S(=O)(=O)N2CCOCC2)c1	0	?	0	13µM	0	10µM
O=C(Oc1ccc(N(Cc2cccs2)C2=NS(=O)(=O)c3ccccc32)cc1)c1ccc(Cl)cc1	0	0	0	18µM	0	?
Cc1cc(Cl)ccc1NS(=O)(=O)c1c(C(=O)N2CCC(C)CC2)c(C)n(C)c1C	-	0	0	16µM	-	?
COc1ccc(S(=O)(=O)N2CCCCC2)cc1NC(=O)c1ccccc1	0	0	0	0	0	0
COc1ccc(-c2nc3cnc(N4CCN(C)CC4)nc3n(C3CC3)c2=O)cc1	-	-	-	0	-	0
Cc1ccc(Nc2nc(Cl)c(C=O)s2)cc1Cl	0	0	0	?	-102	?
O=C(c1ccccc1F)N1CCN(S(=O)(=O)c2ccc3c(c2)OCCO3)CC1	0	0	0	?	0	12µM
Cc1ccc(C(=O)Nc2nc(=O)n(C(=O)C3CC3)s2)cc1	0	0	0	16µM	?	21µM
CCOC(=O)C(C(C)=O)C(c1ccc(OCCC(C)C)cc1)C(C(C)=O)C(=O)OCC (stereo unspecified)	0	0	0	16.4µM	0	?
O=C(Nc1ccc2c(c1)OCCO2)C(c1ccncc1)n1c(=O)c(-c2ccco2)nc2ccccc21 (stereo unspecified)	-	-	-	?	0	10µM
Oc1ccc(-c2cnccn2)cc1CN1CCN(C2CCCCC2)CC1	-	-	-	0	-	0[9.04 µM]

Source: PubChem BioAssay
